Laboratory results published in ChEMBL document CHEMBL3988442, “University of Dundee, Small-Polar-MMV Screening Library” (2021).
For some assays here: Results with a measured potency or affinity are listed apart.

Legend:
Set-up in all cases: scale not given: direction of the effect not stated beside the values
[1] = target: Protein translocase subunit SecA (Escherichia coli (strain K12)) (UniProt P10408); assay: Assay to Identify E. coli SecA ATPase Inhibitors; type: functional; conditions: 30 µM
[2] = target: T1, Ubiquitin-activating enzyme e1, putative (Leishmania donovani (strain BPK282A1)) (UniProt E9BSI1); assay: Leishmania donovani Ubiquitin Activating Enzyme (LdE1); type: functional; conditions: 30 µM
T1 sequence (whole entry): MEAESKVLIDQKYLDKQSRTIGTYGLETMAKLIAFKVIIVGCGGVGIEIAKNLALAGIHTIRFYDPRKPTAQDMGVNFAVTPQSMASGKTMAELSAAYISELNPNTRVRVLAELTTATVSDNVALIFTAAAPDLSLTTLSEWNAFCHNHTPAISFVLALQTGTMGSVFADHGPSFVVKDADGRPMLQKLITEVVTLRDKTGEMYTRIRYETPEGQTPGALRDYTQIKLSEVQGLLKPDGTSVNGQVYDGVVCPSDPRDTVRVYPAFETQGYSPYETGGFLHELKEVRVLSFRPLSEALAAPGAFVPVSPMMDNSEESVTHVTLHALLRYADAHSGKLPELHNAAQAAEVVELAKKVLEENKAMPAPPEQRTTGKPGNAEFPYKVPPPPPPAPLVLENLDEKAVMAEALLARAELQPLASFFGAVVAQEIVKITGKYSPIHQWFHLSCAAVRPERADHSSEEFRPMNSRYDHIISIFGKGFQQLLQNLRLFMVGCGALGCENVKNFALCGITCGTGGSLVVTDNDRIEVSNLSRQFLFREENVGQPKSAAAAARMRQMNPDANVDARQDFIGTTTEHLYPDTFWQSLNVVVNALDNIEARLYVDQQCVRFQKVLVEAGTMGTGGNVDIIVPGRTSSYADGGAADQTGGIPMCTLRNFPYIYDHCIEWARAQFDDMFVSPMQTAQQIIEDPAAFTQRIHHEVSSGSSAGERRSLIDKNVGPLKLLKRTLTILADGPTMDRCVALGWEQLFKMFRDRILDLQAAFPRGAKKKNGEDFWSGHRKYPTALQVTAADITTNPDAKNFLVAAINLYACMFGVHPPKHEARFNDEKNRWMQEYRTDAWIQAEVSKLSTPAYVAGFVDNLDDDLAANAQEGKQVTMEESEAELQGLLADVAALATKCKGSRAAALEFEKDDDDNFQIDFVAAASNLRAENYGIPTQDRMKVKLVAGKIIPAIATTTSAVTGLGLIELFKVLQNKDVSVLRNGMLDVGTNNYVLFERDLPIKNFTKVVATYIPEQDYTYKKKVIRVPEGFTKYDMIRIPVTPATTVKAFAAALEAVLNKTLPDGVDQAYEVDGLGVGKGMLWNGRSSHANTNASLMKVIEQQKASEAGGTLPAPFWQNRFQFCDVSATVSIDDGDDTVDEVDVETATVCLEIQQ

[3] = target: AMP-activated protein kinase, AMPK (Homo sapiens) (UniProt P54646+O43741+P54619+Q9UGJ0+Q9Y478+Q13131+Q9UGI9); assay: AMP-dependent Kinase enzyme assay. An in vitro enzyme assay that detects ADP turnover that is directly proportional to AMPK activity. This uses naive AMPK that is activated during the assay with MK-8722; type: functional; conditions: 30 µM
[4] = target: Sialic acid-binding Ig-like lectin 9 (Homo sapiens) (UniProt Q9Y336); assay: Hs-Siglec9 ALPHAscreen SOP 20170721; conditions: 10 µM
[5] = tested on: Trypanosoma cruzi; assay: Trypanosoma cruzi phosphomannomutase and mannose-1-phosphate guanylyltransferase assay; type: functional; conditions: 10 µM
[6] = target: T2, Arginase-2, mitochondrial (Homo sapiens) (UniProt P78540); assay: in vitro enzyme assay to detect the production of urea directly proportional to the activity of Arginase II; type: functional; conditions: 33.3 µM; note: in the data most compounds retested in dose-response had high values
T2 sequence (whole entry): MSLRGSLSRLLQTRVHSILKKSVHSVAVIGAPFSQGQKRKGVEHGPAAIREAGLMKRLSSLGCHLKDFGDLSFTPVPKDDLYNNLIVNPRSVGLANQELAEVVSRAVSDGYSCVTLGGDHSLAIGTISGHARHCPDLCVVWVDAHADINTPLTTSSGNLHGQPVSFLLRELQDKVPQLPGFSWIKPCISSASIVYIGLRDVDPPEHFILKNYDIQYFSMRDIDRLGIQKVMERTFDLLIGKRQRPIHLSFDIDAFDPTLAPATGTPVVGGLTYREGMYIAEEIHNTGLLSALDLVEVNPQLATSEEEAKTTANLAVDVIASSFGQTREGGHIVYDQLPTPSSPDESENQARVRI

[7] = target: T3, Proteasome subunit beta (Trypanosoma cruzi) (UniProt O96673); assay: Trypanosoma cruzi proteasome chymotrypsin-like activity (TcProtChymo) assay.; note: in the data most compounds retested in dose-response had high values; type: functional; conditions: 9.37 µM
T3 sequence (whole entry): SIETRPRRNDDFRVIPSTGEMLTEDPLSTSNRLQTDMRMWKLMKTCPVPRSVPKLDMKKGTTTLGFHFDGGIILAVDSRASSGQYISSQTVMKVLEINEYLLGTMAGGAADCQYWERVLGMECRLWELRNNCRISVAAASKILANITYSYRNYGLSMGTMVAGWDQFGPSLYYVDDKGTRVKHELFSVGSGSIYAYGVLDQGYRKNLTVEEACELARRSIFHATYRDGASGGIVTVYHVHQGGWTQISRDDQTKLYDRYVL

[8] = species on record: Homo sapiens; assay: To identify inhibition of the IFN signalling (Jak-Stat) pathway via expression of an eGFP reporter gene under the control of an IFN-stimulated response element (ISRE) containing MxA promoter.; type: functional; conditions: 30 µM
[9] = target: T4, Tyrosyl-tRNA synthetase, putative (Trypanosoma cruzi (strain CL Brener)) (UniProt Q4DSP6); assay: Trypanosoma cruzi tyrosyl tRNA synthetase (TcYRS) _High Tyrosine SOP; type: functional; conditions: 30 µM; note: in the data most compounds retested in dose-response had high values
T4 sequence (whole entry): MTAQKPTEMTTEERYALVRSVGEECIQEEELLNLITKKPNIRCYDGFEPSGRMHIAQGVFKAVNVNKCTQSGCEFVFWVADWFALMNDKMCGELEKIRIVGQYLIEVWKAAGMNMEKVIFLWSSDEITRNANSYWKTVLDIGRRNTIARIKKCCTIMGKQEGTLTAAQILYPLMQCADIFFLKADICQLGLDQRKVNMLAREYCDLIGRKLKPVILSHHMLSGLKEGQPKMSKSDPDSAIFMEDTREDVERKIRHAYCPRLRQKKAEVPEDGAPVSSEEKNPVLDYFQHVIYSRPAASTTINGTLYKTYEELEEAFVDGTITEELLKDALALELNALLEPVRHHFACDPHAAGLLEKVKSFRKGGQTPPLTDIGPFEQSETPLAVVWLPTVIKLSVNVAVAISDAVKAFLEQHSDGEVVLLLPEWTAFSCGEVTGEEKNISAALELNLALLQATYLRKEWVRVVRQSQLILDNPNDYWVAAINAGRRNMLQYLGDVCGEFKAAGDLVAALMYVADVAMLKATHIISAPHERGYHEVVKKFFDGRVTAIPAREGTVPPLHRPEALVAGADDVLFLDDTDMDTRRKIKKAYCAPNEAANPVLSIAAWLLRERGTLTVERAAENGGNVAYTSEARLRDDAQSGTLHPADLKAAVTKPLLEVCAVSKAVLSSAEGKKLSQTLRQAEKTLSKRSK

[10] = target: T4, Tyrosyl-tRNA synthetase, putative (Trypanosoma cruzi (strain CL Brener)); assay: Trypanosoma cruzi tyrosyl tRNA synthetase (TcYRS) SOP; type: functional; conditions: 30 µM
[11] = target: Chromo domain-containing protein 1 (Saccharomyces cerevisiae (strain ATCC 204508 / S288c) (Baker's yeast)) (UniProt P32657); assay: ScCHD-1 Enzyme Inhibition Assay; type: functional; conditions: 30 µM; note: in the data most compounds retested in dose-response had high values
Chromo domain-containing protein 1 (Saccharomyces cerevisiae (strain ATCC 204508 / S288c) (Baker's yeast)), sequence (P32657 whole entry, the tested form may be a part): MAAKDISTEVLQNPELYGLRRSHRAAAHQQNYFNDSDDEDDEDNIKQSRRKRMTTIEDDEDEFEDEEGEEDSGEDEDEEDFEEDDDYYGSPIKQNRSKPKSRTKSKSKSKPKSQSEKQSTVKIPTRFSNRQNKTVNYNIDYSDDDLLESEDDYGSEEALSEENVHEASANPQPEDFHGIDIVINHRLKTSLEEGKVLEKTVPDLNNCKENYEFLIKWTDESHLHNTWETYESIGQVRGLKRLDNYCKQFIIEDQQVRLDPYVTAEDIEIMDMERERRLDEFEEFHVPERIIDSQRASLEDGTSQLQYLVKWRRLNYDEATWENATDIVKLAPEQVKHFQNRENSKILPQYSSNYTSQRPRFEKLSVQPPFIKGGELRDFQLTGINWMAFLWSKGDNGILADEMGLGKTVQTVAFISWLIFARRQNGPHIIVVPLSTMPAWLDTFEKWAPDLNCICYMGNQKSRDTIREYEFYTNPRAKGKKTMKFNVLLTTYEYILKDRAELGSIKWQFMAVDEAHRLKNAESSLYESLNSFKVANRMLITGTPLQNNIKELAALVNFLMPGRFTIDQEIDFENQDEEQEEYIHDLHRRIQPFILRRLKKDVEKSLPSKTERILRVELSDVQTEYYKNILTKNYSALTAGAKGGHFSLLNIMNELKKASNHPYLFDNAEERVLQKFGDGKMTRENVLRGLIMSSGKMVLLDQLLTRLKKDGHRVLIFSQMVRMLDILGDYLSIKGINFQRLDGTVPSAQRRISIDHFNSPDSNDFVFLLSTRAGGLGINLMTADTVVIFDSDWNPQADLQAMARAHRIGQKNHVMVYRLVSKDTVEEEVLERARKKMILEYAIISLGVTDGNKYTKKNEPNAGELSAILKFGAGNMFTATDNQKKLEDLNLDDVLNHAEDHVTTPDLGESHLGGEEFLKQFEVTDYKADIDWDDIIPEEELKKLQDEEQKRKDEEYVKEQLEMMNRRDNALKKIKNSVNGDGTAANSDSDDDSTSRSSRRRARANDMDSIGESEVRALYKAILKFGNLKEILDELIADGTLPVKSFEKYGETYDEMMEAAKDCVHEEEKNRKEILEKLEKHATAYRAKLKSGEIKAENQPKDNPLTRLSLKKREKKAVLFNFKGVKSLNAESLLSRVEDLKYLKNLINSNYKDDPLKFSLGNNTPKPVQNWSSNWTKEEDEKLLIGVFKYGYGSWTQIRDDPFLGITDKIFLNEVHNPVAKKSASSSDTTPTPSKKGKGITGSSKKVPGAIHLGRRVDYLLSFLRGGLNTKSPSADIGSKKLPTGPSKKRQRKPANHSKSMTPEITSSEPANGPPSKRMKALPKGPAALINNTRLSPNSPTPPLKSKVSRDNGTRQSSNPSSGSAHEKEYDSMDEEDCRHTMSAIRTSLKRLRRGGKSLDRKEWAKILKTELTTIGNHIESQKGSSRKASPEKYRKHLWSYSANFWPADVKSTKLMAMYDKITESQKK

Sialic acid-binding Ig-like lectin 9 (Homo sapiens), sequence (Q9Y336 whole entry): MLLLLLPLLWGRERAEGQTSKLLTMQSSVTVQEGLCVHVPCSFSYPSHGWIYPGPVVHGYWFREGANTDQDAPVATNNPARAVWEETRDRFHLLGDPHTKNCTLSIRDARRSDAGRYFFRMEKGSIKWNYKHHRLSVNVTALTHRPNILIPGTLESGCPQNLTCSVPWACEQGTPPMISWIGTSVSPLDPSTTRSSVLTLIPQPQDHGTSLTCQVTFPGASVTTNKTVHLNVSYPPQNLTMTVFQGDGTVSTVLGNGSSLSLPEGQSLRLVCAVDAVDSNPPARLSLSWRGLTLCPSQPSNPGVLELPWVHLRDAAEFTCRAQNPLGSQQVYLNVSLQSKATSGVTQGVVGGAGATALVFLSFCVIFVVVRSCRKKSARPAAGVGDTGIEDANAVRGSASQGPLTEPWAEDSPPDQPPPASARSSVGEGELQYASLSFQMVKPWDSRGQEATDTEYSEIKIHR
Protein translocase subunit SecA (Escherichia coli (strain K12)), sequence (P10408 whole entry): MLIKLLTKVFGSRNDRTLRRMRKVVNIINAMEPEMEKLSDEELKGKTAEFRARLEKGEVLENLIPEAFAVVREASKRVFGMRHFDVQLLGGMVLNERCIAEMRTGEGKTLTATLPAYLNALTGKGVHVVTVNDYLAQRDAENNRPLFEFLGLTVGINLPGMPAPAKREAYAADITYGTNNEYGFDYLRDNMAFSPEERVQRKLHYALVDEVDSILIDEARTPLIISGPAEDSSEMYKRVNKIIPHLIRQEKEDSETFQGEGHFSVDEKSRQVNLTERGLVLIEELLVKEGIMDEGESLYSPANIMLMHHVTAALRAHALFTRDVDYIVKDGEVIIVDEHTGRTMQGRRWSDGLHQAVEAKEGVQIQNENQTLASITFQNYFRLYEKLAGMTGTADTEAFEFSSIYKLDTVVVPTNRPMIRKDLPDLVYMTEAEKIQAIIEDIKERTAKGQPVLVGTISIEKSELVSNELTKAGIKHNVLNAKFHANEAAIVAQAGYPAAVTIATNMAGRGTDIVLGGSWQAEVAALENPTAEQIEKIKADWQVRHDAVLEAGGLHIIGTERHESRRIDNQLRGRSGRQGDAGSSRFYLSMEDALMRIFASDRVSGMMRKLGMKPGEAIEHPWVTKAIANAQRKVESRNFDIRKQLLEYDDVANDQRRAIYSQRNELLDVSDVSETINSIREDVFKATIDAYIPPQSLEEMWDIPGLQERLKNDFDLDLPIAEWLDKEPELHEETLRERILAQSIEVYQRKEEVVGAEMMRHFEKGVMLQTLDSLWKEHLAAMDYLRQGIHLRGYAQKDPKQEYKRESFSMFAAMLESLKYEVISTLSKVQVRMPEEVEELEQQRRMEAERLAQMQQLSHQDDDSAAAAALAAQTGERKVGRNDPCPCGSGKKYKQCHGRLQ

Compound	Percent Effect [1] [%]	Percent Effect [2] [%]	Percent Effect [3] [%]	Percent Effect [4] [%]	Percent Effect [5] [%]	Percent Effect [6] [%]	Percent Effect [7] [%]	Percent Effect [8] [%]	Percent Effect [9] [%]	Percent Effect [10] [%]	Percent Effect [11] [%]
Cc1ccc(C#N)c(N2CCC(c3nccn3Cc3cscn3)CC2)n1	-1.6	10.7	-4.04	15.7	5.75	9.38	13.2	3.33	4.92	16.1	-7.28
CC1c2ncc(COc3cccnc3)n2CCN1C(=O)C1=CCCC1 (configuration not stated)	-4.3	12	-0.286	5.22	-2.75	-1.58	9.43	16.6	7.41	10.3	-7.55
Cc1n[nH]cc1CNc1ccc2c(c1)N(C(=O)OC(C)(C)C)CCC2	-6.86	7.79	-1.81	5.14	1.08	-8.28	7.65	4.68	4.3	8.64	0.972
CC1CCN(C(CNC(=O)CCn2cccn2)c2cccs2)CC1 (configuration not stated)	-0.447	13.3	-0.997	10.3	2.82	8.85	26.5	4.2	6.01	21	-5.13
Cn1ccc(C(=O)N2CCC[C@]3(C[C@@H](OCc4ccccn4)CO3)C2)n1	-3.65	13.5	2.83	-1.64	-2.64	8.6	15.1	2.73	8.65	17.9	-1.5
COc1ccc(CNC(=O)NC2CCN(CC(F)F)CC2)cc1C	-6.96	5.41	-0.551	14.3	3.23	3.72	2.15	-4.85	4.3	13.6	-4.89
O=C1OC2(CCN(C3CCCOC3)CC2)CN1CCc1ccccc1 (configuration not stated)	-0.187	7.79	-6.88	5.02	-3.64	-11	14	15.6	3.23	6.17	0.643
O=C(CCc1cc2n(n1)CCCN(Cc1ccccc1F)C2)NC1CC1	-3.75	1.39	1.32	0.0735	6.71	-2.21	10.2	-26.8	2.1	5.13	-4.12
CN1CCN(Cc2cn3c(n2)CN(Cc2cccnc2)CC3)CC1	5.16	16.2	12.3	-13.1	-7.14	2.23	5.72	16.3	1.08	10.3	-4.09
CC(=O)N1C[C@H](NC(=O)c2cscn2)[C@@H]2OCCC[C@@H]21	-1.76	10.8	2.39	-9.14	-5.38	7.33	23.2	-9.35	-1.08	10.3	-0.517
Cc1cnn(C2CN(CC(=O)Nc3cccnc3)C2)c1	-4.23	7.89	-7.32	-2.24	-8.68	2.52	-0.254	-0.514	-4.43	3.7	3.7
Cn1ncc2c1CCCC2NCc1cnc(-c2ccccc2)nc1 (configuration not stated)	-8.3	13.5	-13.8	24.2	4.62	-7.21	1.44	22.4	2.46	18.5	-12.3
CCC(=O)N1CCC(c2nnc(Cn3cccn3)n2C2CC2)CC1	-5.96	18.1	-4.09	12.6	2.23	-0.442	8.07	-1.41	4.21	12.8	-0.227
Clc1ccc(OCCN2CCN(CCn3cncn3)CC2)cc1	-0.515	-5.41	-3.56	26.8	8.69	-2.86	4.48	13.3	1.59	14.6	-8.8
CCC1=N[C@@]2(CC[C@@H]3CN(S(=O)(=O)CC(C)C)C[C@@H]32)C(=O)N1C	-0.279	10.4	4.02	2.43	-3.25	7.1	13.2	-9.27	5.29	16.7	-9.12
Cc1ccc(C(=O)NS(=O)(=O)c2ccccc2C)c(=O)[nH]1	-3.76	8.11	-4.75	9.94	-5.85	-6.84	4.85	15.8	7.92	6.1	1.56
CN(C)C(=O)CN1CCC2(CCCN(Cc3cccn3C)C2)C1=O (configuration not stated)	-6.92	10.7	0.926	-7.4	-5.12	-3.96	18.2	10.5	1.06	1.28	-7.43
COC(=O)c1cccn1C1CCN(C(=O)c2cn[nH]c2C)CC1	-3.48	10.4	0.41	9.63	4.31	0.356	8.11	21	6.8	19.5	-9.12
N#Cc1ccnc(N2CCC(c3nccn3Cc3cscn3)CC2)c1	-1.75	13.3	2.35	5.36	3.8	0	15.5	21.8	4.92	13.6	-7.45
CC(=O)Nc1nc(CN2CCOC(Cn3cc(C)cn3)C2)cs1 (configuration not stated)	-2.79	15.6	9.13	-6.5	0.0979	0.21	19.5	2.79	3.81	21.2	-20.4
COCC(c1cccc(C(F)(F)F)c1)N(C)C(=O)c1cc(C)n[nH]1 (configuration not stated)	0.248	18.4	-1.4	-4.5	-3.01	2.68	9.02	0.723	1.47	12.2	-13
Cc1nc(N2CCN(C(=O)c3ccccc3)CC2)c2c(n1)c(C)nn2C	-0.87	12	3.25	0	-0.393	-12.8	12.9	25.6	6.35	10.3	-10.1
